Laboratory results published in PubChem BioAssay AID1851 (National Center for Advancing Translational Sciences (NCATS), 2009).
About 5,100 (32%) of roughly 16,000 compounds were called active. Roughly 25% stayed inconclusive and do not appear here. The list shows a part of the results. Unmarked numbers belong to inactive results. The call rests on the fitted dose curve; in most records, active means well fitted curve in the direction sought with a large enough effect; inconclusive means small, poorly fitted or top-dose-only effect, or effect the other way; inactive means no such curve, though single readings can be large or run the other way.

biological target: Cytochrome P450 3A4 (Homo sapiens) (UniProt P08684); test: Cytochrome panel assay with activity outcomes; conditions: recombinant CYP, pro-luciferin dealkylation, luminescence, p450-cyp3a4; series mostly up to 57.1 µM; activity, negative = inhibition: at the top concentration
Sequence (P08684 whole entry, looked up): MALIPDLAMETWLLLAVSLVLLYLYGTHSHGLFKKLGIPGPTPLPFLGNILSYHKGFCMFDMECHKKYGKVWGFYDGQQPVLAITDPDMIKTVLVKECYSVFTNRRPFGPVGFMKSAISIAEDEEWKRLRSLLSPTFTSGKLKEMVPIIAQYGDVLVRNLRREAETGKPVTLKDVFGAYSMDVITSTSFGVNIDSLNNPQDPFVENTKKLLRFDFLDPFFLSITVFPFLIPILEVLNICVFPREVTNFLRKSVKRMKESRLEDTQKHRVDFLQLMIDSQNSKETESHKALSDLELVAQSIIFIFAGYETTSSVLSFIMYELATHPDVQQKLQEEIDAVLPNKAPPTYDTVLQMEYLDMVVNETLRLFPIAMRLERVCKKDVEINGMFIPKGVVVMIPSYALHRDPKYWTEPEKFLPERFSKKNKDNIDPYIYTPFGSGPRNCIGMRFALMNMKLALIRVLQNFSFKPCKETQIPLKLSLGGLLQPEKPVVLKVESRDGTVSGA
On the % scale 0 is the no-effect control and ±100 the full control effect.

SMILES	activity, negative = inhibition	AC50
Cc1nc2cnc(Oc3cccc(Cl)c3)nc2n(CCc2ccccc2)c1=O	-22.7%	
Nc1nc(=O)c2[nH]cnc2n1O	-2.96% [at 11.4 µM]	
COCCCNC(=O)CCC(=O)Nc1ccc2nc(N3CCOCC3)cc(C)c2c1		12.6 µM (active)
Cc1ccc(C(=O)NNC(=O)C2CCCN(c3ncccn3)C2)cc1 (stereo not given)	-25.4%	
O=C(Nc1c2c(nn1-c1ccc(F)cc1)CS(=O)(=O)C2)C12CC3CC(CC(C3)C1)C2		8.91 µM (active)
CCc1ccccc1NC(=O)CSc1nc(-c2ccccc2)nn1C(=O)c1cccc([N+](=O)[O-])c1	-8.74% [at 2.29 µM]	
CN1CCC2(CC1)CCN(C(=O)c1cc(C(F)(F)F)cc(C(F)(F)F)c1)CC2	-4.42%	
CCOC(=O)N1CCN(C(=O)CCn2nc(-c3ccccc3)ccc2=O)CC1	11.8%	
O=C1NC(O)=NC1(c1ccccc1)c1ccccc1	-18.7%	
COc1ccc(CNc2ncncc2-c2ccc(C(=O)N(C)C)cc2)c(OC)c1		0.501 µM (active)
CC(=O)OC[C@H]1O[C@@H](O/N=C\[C@@H](C)[C@H](OCc2ccccc2)C(C)C)[C@H](OC(C)=O)[C@@H](OC(C)=O)[C@H]1OC(C)=O	-74.7% [at 11.4 µM]	
COc1ccccc1C1/C(=C(/O)c2ccccc2)C(=O)C(=O)N1CCO (stereo not given)	-5.34%	
O=C(Nc1cccc(F)c1)Nc1ccccn1	-1.91%	
COc1ccc(CNc2ncnc3ccc(-c4c(C)noc4C)cc23)c(OC)c1		3.16 µM (active)
O=C1C2C3C=CC(C3)C2C(=O)N1/N=C/c1cn(Cc2ccc(F)cc2)c2ccccc12 (stereo not given)		2.82 µM (active)
Cc1nn2c(C)nc3sc4c(c3c2nc1=O)CC(C)(C)OC4	10.7%	
Cc1noc(C)c1C(=O)N1CCC2(CCN(Cc3cc(C(F)(F)F)cc(C(F)(F)F)c3)CC2)CC1	-11.6%	
COc1ccccc1CN1CCC2(CC1)CCN(S(=O)(=O)c1ccccc1)CC2	9.4%	
CC(C)SC(=N)N	-8.48%	
O=c1cc(-c2ccccc2)[nH]c2nc(Cl)ccc12	-5.23%	
C/C(=N\Nc1nnc(C)c(=O)[nH]1)C(=O)O	-10%	
COc1ccc(-c2nnn(CC(=O)NCCc3c[nH]c4ccccc34)n2)cc1OC		8.91 µM (active)
NC(N)=NC(N)=Nc1ccccc1	-12.3%	
O=c1c(CCc2ccccc2)nc2cncnc2n1Cc1ccccc1Cl		15.8 µM (active)
Fc1ccc(Nc2ncncc2-c2ccccc2C(F)(F)F)cc1		0.398 µM (active)

SMILES	activity, negative = inhibition	AC50
CCN1C(=O)C(CC(=O)Nc2ccc(OC)cc2)N(Cc2cccnc2)C1=S (stereo not given)		11.2 µM (active)
Brc1ccc(C2=Nn3c(nnc3-c3cccnc3)SC2)s1		3.55 µM (active)
CN(C(=O)Cn1nnc(-c2cccc(C(F)(F)F)c2)n1)C1CCCCC1	-16.8%	
O=C(c1cc(C(F)(F)F)cc(C(F)(F)F)c1)N1CCC2(CC1)CN(c1ccncc1)C2	-5.48%	
CC(=O)c1cccc(NC(=O)c2csc(-n3nc(C)cc3C(F)(F)F)n2)c1		10 µM (active)
NS(=O)(=O)c1cc2c(cc1Cl)=NC(CCC(=O)O)=NS=2(=O)O	15.3% [at 11.4 µM]	
O=C1C=C(NCCc2cc(Br)c(O)c(Br)c2)C(=O)c2ncccc21		3.16 µM (active)
O=C(c1ccccc1Nc1ccc(SC(F)F)cc1)N1CCCCC1		14.1 µM (active)
CC(Cc1ccccc1)C(=O)NCc1ccccn1 (stereo not given)	-42.9%	
CC(C)(C)NC(=O)NC(=O)CSc1nnc2ccccn12	13.5%	
COc1ccc(C)cc1NC(=O)CCC(=O)Nc1nnc(C(F)(F)F)s1	1.53%	
CC1CN(C(=O)CN2C(=O)NC3(CCCCCC3)C2=O)CC(C)O1 (stereo not given)	25.3%	
Cc1cccc(-n2ncc3c(Nc4c(C)n(C)n(-c5ccccc5)c4=O)ncnc32)c1	-22%	
Cc1ccc2nc(N/N=C/c3ccccc3C#N)nc(-c3ccccc3)c2c1		7.94 µM (active)
COc1ccc(C(=O)N2CCC3(CCCN(C(=O)Nc4cccc(F)c4)C3)CC2)cc1		12.6 µM (active)
CN(Cc1ccco1)C(=O)C1CCC(=O)N1Cc1ccc(F)cc1 (stereo not given)	-13.7%	
Cc1ccccc1/C=N\NC(=O)c1csnn1	-24.9%	
Cc1cccc(NC(=S)NC(=O)c2cc(-c3ccccc3)nc3ccccc23)c1	-27.7% [at 11.4 µM]	
CCn1c2ccccc2c2cc(NC(=O)CSc3nnc(-c4ccc(OC)c(OC)c4)n3N)ccc21		1 µM (active)
Cc1cccc(CNc2ccnc(-c3cccc(C#N)c3)n2)c1		1.26 µM (active)
O=C(O)[C@H](CCc1ccccc1)N1C(=O)c2ccccc2C1=O	9.26% [at 11.4 µM]	
CC(C)Oc1cccc(-n2c(CCc3c[nH]c4ccc(Br)cc34)nc3ccccc3c2=O)c1		3.98 µM (active)
Cc1ccc(C(=O)NCC2CCCO2)cc1N1CCCC1=O (stereo not given)	4.7%	
COc1ccc2[nH]c3c(c2c1)CN(C)CC3	0.59%	
C=CCn1c(SCC(=O)NC2CCCCC2)nnc1C1CCCCC1		8.91 µM (active)
